# Source: PubChem BioAssay (NCATS)
# Inconclusive results are not listed. Entries that show only a call come without a potency. A number with no mark means an inactive call. Calls of active or inactive are those of the source. Calls follow the shape of the dose curve; as a rule, active = well fitted cell-killing curve with a large enough effect; inconclusive = small, poorly fitted or top-dose-only effect, or effect the other way; inactive = flat fitted curve, though single readings scatter.
# Tested on: PA-1
# Assay: Primary qHTS to identify gynecologic anti-cancer compounds using libraries of approved drugs and bioactive compounds (AID 1345084); also: nearly all actives have a fitted effect of over 55% in size
# Conditions: Gynecologic cancer cell panel viability, ATPlite luminescence, 48 h; series mostly up to 57.5 µM
# How it was run: (§1)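 Cell viability after 48 h drug treatment, ATPlite luminescence readout; five doses.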
# Potency is read from the fitted curve at half-maximal effect.
row,SMILES,Potency
1,Nc1ccc(/C=C/C(=O)NCc2cc3cc(-c4ccc(C(=O)N5CCC(F)(F)CC5)cc4)cc(-c4ccc(F)cc4)c3o2)cn1,1410 nM (active)
2,c1ccc(-c2ncc(CN3CCN(c4ncccn4)CC3)[nH]2)cc1,inactive
3,COC(=O)C1=CO[C@@H](O[C@@H]2O[C@H](CO)[C@@H](O)[C@H](O)[C@H]2O)[C@@H]2C(CO)=CC[C@]12O,inactive
4,CC(C)CCC1(O)C(=O)C(C)(C)C(O[C@@H]2O[C@H](CO)[C@@H](O)[C@H](O)[C@H]2O)C(C)(C)C1O (some centres undefined),inactive
5,CCOCCn1nc(CC)c2nc(N3CCC(C(=O)O)CC3)nc(Nc3cc(C)ccn3)c21,inactive

# Tested on: SKOV3
# Assay: as above
# Conditions: Gynecologic cancer cell panel viability, ATPlite luminescence, 48 h; series mostly up to 57.5 µM
# How it was run: as §1
SMILES,Potency,"activity change, negative = cytotoxicity"
CC12CCC(OC3OC(CO)C(O)C(OC4OC(CO)C(O)C(O)C4O)C3O)CC1CCC1C2CCC2(C)/C(=C3/COC(=O)C3)CCC12O (centres undefined),inactive,–
CC[C@@H](O)C[C@@H]1C(C)=C[C@@H]2CCCC[C@@H]2[C@@]1(C)C(=O)O,inactive,–
CNC(=O)c1cccc(-c2ccc3c(N4CCOC[C@@H]4C)nc(N4CCOC[C@@H]4C)nc3n2)c1,1580 nM (active),–
C/C=C/C=C/C(=O)N1CC[C@]23c4ccccc4N[C@H]4N(C)c5cccc6c5[C@@]42CCN([C@H]6C2OC2(C)C)[C@H]13 (some centres undefined),inactive,–
CC1(C)CC[C@]2(C(=O)OC3OC(CO)C(O)C(O)C3O)CC[C@]3(C)C(=CCC4[C@@]5(C)CC[C@H](OC6OC(C(=O)O)C(O)C(OC7OC(CO)C(O)C(O)C7O)C6O)C(C)(C)C5CC[C@]43C)C2C1 (some centres undefined),–,-1.26% [at 11.6 µM]
O=C(O)CC(=O)OC[C@H]1O[C@@H](Oc2ccc3c(c2)OC[C@H]2c4cc5c(cc4O[C@@H]32)OCO5)[C@H](O)[C@@H](O)[C@@H]1O,inactive,–
Cc1ccc(C)c(OCCn2cc(C(=O)O)c3ccccc32)c1,inactive,–
COc1ccc(C[C@H](N)C(=O)N[C@@H]2[C@H](O)[C@H](n3cnc4c(N(C)C)ncnc43)O[C@@H]2CO)cc1,2820 nM (active),–
COc1ccc(/C=C/C(=O)O[C@@H]2[C@@H](O)[C@H](C)O[C@@H](O[C@H]3[C@@H]4C=CO[C@@H](O[C@H]5O[C@@H](CO)[C@H](O)[C@@H](O)[C@@H]5O)[C@@H]4[C@@]4(CO)O[C@@H]34)[C@@H]2OC(C)=O)cc1,inactive,–
CC(C)c1cc(C(=O)N2CC[C@H](NC(=O)C3CC3)C2)n[nH]1,inactive,–
CC1CCC2(OC1)OC1CC3C4CC=C5CC(O)CC(O[C@@H]6OC[C@@H](O)[C@H](O)[C@H]6O)C5(C)C4CCC3(C)C1(O)C2C (some centres undefined),inactive,–
COc1ccc(-c2ccc3c(N4CCOCC4)nc(N4CC(C)OC(C)C4)nc3n2)cc1CO (centres undefined),794 nM (active),–
CC1=CC(=O)C(=C(C)C)CC2C1CCC2(C)O (centres undefined),inactive,–
CC(C)(C)c1ccc(S(=O)(=O)NCc2ccc(C(=O)Nc3cccnc3)cc2)cc1,7080 nM (active),–
COc1ccc(-c2c(-c3cc(C(=O)O)ccn3)ncn2C)cc1,inactive,–
O=C(O)c1cc(-c2c(-c3ccccc3)nn3ccccc23)n[nH]c1=O,inactive,–
CC(C)(C)NCCCNC(=O)c1cccc(Br)c1,inactive,–
c1ccc(-c2csc(N3CCOCC3)n2)cc1,inactive,–
O=C1CCC(=O)N(O)CCCCCNC(=O)CCC(=O)N(O)CCOCCNC(=O)CCC(=O)N(O)CCCCCN1,inactive,–
C=C1CC[C@H]2[C@@](C)(CCC(O)[C@@]2(C)CO)[C@@H]1CCC1=CCOC1=O (some centres undefined),inactive,–

SMILES,Potency,"activity change, negative = cytotoxicity"
CC1(C)CCC[C@]2(C)[C@H]3CC(=O)O[C@]3(C)CC[C@@H]12,inactive,–
O=C(O)c1cc2cccc([N+](=O)[O-])c2[nH]1,inactive,–
Nc1ccccc1N,12600 nM (active),–
CC1(C)CC[C@]2(C(=O)O[C@@H]3O[C@H](CO)[C@@H](O)[C@H](O)[C@H]3O)CC[C@]3(C)C(=CCC4[C@@]5(C)C[C@@H](O)[C@H](O)C(C)(C)C5[C@H](O)C[C@]43C)[C@@H]2[C@@H]1O (some centres undefined),inactive,–
CN1CCN(Cc2ccc(-c3cnc4[nH]cc(-c5ccc6[nH]ccc6c5)c4c3)cc2)CC1,14100 nM (active),–
Nc1nccn2c(C3CCC(C(=O)O)CC3)nc(-c3cc4cccc(Cl)c4[nH]3)c12 (centres undefined),3160 nM (active),–
COc1ccc(-n2[nH]c(=O)c3[nH]c4cc(Cl)ccc4c(=O)c3c2=O)c(C)c1,inactive,–
CC1(C)CCCC2(C)C(C(=O)O)=CCC12 (centres undefined),inactive,–
C=C(C)C1CCC(C)C12CC(O)C1(C)OC1C2OC(=O)C(N)CCC(=O)O (centres undefined),inactive,–
CC1CCC2(C(=O)O)CCC3(C)C(=CCC4C5(C)CCC(O)C(C)(CO)C5CCC43C)C2C1(C)O (centres undefined),inactive,–
COc1cc([C@H]2c3cc(O)c(OC)cc3C[C@@H](CO[C@@H]3O[C@H](CO)[C@@H](O)[C@H](O)[C@H]3O)[C@@H]2CO)ccc1O,inactive,–
O=C(O)/C=C/c1ccc(-c2ccc(O)c(C34CC5CC(CC(C5)C3)C4)c2)cc1,631 nM (active),–
COc1cc(O)cc(C)c1C(=O)OC1C(CO)OC(OC2C(O)C(O)C(O)C(O)C2O)C(O)C1O (centres undefined),inactive,–
CCOCc1cc(OC)c(-c2ccc(C[C@H](NC(=O)c3c(F)cccc3F)C(=O)O)cc2)c(OC)c1,inactive,–
Nc1ccc(/C=C/C(=O)NCc2cc3cc(-c4ccc(C(=O)N5CCC(F)(F)CC5)cc4)cc(-c4ccc(F)cc4)c3o2)cn1,1780 nM (active),–
c1ccc(-c2ncc(CN3CCN(c4ncccn4)CC3)[nH]2)cc1,inactive,–
COC(=O)C1=CO[C@@H](O[C@@H]2O[C@H](CO)[C@@H](O)[C@H](O)[C@H]2O)[C@@H]2C(CO)=CC[C@]12O,inactive,–
CC(C)CCC1(O)C(=O)C(C)(C)C(O[C@@H]2O[C@H](CO)[C@@H](O)[C@H](O)[C@H]2O)C(C)(C)C1O (some centres undefined),inactive,–
CCOCCn1nc(CC)c2nc(N3CCC(C(=O)O)CC3)nc(Nc3cc(C)ccn3)c21,inactive,–
